Holding throughout (experiment): DAPPL (digital affinity profiling via proximity ligation, sequencing); 10 mM Tris-HCl pH 7.5, 50 mM NaCl, 1 mM DTT, 4% glycerol, room temperature, 30 min; GST-TFs on glutathione beads, 16-mer random dsDNA library, 0.1% formaldehyde crosslink after washing; high values mean tight binding
The target of one assay is T1, FEV (Homo sapiens, UniProt Q99581 1-238).
T1 sequence: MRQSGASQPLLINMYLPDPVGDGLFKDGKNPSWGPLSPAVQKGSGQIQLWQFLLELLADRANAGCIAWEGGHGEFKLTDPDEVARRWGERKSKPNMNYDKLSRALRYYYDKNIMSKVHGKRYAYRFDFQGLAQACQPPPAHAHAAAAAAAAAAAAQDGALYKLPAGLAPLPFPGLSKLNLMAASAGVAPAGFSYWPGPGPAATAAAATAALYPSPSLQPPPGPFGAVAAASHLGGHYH
The following applies: protein: recombinant; tags: N-terminal GST; dsDNA, one strand shown. Summed up:
(§1)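 Binding signal is each hexamer's read frequency for a factor divided by its frequency in the tag-only sample. The factors were GST-fused human transcription factors from yeast, captured on glutathione beads, DNA-barcoded and pooled with that sample. Pools were incubated with 200 nmole of a random double-stranded 16-mer DNA library in Tris/NaCl/DTT/glycerol buffer at room temperature for 30 min, then washed, crosslinked with 0.1% formaldehyde, proximity-ligated with BsaI/T4 ligase (1 h, 37 °C), PCR-amplified and sequenced on an Illumina NextSeq500.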

The target of a further assay is ETV5 (Homo sapiens, UniProt P41161 1-510). As to conditions: protein: recombinant; tags: N-terminal GST; dsDNA, one strand shown. The procedure, abridged: as §1
Sequence of ETV5 (P41161 whole entry): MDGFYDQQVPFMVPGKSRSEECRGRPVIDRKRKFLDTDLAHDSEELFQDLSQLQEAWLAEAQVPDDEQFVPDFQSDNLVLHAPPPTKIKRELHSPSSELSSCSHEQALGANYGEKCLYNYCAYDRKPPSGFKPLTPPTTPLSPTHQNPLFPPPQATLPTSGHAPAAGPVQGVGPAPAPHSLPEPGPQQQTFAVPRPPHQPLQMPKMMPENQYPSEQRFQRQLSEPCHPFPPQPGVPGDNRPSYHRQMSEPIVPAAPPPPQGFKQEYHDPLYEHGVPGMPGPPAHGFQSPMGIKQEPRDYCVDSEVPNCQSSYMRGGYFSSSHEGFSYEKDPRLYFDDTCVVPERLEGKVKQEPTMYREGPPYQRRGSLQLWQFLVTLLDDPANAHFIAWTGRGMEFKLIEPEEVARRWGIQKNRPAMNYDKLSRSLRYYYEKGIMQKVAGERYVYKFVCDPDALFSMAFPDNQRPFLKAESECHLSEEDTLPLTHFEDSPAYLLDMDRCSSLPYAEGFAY
In the next assay the target is HSF1 (Homo sapiens, UniProt Q00613 1-529). As to conditions: protein: recombinant; tags: N-terminal GST; chain copies: 3; dsDNA, one strand shown. Summed up: as §1
Sequence of HSF1 (Q00613 whole entry): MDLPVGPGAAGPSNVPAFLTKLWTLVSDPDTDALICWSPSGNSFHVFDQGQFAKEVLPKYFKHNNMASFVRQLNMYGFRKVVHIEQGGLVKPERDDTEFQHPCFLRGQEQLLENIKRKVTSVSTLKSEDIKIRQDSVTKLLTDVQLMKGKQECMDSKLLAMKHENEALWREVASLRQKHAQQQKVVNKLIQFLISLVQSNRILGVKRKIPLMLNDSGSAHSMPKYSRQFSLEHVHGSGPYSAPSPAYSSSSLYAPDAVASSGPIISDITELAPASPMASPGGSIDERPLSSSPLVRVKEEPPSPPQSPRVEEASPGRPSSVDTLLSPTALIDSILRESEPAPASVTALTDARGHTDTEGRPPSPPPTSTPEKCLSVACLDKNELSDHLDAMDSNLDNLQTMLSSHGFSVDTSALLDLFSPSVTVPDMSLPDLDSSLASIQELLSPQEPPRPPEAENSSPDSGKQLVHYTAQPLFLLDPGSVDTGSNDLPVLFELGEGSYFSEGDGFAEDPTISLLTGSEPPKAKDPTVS
For a further assay, the target named is T2, SPIC (Homo sapiens, UniProt Q8N5J4 1-248).
T2 sequence: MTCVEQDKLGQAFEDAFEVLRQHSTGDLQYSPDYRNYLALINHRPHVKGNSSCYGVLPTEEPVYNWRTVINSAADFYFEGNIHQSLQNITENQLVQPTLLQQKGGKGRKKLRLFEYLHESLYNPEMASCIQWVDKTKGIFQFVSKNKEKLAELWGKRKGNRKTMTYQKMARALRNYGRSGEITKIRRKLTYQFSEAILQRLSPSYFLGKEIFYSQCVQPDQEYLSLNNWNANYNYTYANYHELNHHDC
As to conditions: protein: recombinant; tags: N-terminal GST; dsDNA, one strand shown. Summed up:
as §1

A further assay deals with ELF4 (Homo sapiens, UniProt Q99607 1-663). The following applies: protein: recombinant; tags: N-terminal GST; dsDNA, one strand shown. The procedure, abridged:
as §1

Another assay has as its target T3, ELK4 (Homo sapiens, UniProt P28324-2 1-405).
T3 sequence: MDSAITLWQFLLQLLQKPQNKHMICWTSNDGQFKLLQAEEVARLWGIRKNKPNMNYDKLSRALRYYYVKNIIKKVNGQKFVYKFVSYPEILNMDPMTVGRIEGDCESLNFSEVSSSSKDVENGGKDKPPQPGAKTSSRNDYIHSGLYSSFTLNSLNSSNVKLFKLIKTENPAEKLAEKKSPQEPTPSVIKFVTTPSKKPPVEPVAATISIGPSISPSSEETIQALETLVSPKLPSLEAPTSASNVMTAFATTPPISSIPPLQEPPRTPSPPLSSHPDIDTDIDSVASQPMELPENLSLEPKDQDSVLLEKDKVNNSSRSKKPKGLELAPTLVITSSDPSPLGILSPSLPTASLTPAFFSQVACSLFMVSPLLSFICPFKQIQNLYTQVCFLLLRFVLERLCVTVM
The following applies: protein: recombinant; tags: N-terminal GST; dsDNA, one strand shown. Summed up: as §1

A further assay concerns the target T4, ETV2 (Homo sapiens, UniProt O00321 1-342).
T4 sequence: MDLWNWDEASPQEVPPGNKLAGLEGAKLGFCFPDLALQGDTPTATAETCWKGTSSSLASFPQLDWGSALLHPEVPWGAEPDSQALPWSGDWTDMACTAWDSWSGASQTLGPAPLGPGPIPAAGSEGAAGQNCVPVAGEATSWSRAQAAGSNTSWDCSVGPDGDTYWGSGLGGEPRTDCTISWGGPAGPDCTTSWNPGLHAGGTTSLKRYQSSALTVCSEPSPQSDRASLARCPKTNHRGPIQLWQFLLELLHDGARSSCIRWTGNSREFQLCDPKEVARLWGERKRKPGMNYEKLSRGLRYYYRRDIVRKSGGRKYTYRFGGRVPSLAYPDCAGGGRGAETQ
As to conditions: protein: recombinant; tags: N-terminal GST; dsDNA, one strand shown. Summed up: as §1

In another assay the target is T5, ELF3 (Homo sapiens, UniProt P78545 1-371).
T5 sequence: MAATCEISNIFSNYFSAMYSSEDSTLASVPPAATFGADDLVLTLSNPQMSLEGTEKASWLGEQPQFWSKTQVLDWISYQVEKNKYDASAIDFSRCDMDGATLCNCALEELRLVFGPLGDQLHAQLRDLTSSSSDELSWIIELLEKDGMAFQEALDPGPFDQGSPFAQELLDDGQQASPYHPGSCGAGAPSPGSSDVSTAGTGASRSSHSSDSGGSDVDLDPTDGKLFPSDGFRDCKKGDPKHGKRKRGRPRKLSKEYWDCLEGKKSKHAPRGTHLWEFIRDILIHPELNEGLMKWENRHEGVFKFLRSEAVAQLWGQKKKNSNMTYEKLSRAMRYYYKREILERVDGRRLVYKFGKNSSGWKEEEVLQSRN
As to conditions: protein: recombinant; tags: N-terminal GST; dsDNA, one strand shown. Summed up:
as §1

Another assay deals with CRX (Homo sapiens, UniProt O43186 1-299). As to conditions: protein: recombinant; tags: N-terminal GST; dsDNA, one strand shown. The procedure, abridged:
as §1

The target of a further assay is ETV1 (Homo sapiens, UniProt P50549 1-477). The following applies: protein: recombinant; tags: N-terminal GST; dsDNA, one strand shown. Summed up:
as §1

In a further assay the target is T6, ERF (Homo sapiens, UniProt P50548 1-548).
T6 sequence: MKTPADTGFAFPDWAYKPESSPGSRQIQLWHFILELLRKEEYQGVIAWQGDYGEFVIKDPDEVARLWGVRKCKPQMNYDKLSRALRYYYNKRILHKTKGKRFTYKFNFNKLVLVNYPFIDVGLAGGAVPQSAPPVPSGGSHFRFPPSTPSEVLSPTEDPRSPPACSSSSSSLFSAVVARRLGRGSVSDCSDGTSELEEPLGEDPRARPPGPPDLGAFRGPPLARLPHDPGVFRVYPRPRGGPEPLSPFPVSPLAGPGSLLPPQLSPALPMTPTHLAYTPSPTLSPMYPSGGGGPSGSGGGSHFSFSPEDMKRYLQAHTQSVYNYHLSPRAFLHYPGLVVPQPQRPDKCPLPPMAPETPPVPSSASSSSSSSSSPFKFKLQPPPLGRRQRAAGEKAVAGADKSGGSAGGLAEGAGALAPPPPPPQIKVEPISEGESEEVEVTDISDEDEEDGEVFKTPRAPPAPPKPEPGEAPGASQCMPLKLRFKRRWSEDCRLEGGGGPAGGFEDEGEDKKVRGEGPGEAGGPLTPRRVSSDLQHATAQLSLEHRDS
The following applies: protein: recombinant; tags: N-terminal GST; dsDNA, one strand shown. The procedure, abridged: as §1

The target of another assay is T7, ETV3L (Homo sapiens, UniProt Q6ZN32 1-361).
T7 sequence: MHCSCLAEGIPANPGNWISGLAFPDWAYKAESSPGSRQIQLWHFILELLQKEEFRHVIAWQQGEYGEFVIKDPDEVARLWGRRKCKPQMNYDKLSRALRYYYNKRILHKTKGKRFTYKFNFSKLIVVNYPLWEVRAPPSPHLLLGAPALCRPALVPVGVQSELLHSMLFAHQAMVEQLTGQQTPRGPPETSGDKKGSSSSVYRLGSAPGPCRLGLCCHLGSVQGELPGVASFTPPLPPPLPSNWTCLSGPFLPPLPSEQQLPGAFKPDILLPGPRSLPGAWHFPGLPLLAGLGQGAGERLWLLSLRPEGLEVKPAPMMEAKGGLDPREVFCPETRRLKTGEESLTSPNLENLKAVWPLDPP
The following applies: protein: recombinant; tags: N-terminal GST; dsDNA, one strand shown. Summed up:
as §1

In the next assay the target is T8, ETS2 (Homo sapiens, UniProt P15036 1-469).
T8 sequence: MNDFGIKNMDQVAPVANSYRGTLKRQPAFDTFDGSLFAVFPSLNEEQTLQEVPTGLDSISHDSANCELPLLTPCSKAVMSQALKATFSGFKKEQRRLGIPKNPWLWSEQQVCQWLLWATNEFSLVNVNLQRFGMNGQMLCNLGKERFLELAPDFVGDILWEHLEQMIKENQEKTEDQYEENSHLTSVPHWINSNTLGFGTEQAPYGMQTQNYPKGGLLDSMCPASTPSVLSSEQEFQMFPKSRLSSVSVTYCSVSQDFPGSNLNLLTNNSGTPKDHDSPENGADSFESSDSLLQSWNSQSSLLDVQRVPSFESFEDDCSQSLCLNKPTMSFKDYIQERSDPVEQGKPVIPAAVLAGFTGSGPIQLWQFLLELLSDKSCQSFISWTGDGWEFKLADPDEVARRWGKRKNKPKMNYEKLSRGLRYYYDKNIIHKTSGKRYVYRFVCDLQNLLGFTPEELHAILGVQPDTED
As to conditions: protein: recombinant; tags: N-terminal GST; dsDNA, one strand shown. Summed up: as §1

For the next assay, the target named is T9, SPDEF (Homo sapiens, UniProt O95238 1-335).
T9 sequence: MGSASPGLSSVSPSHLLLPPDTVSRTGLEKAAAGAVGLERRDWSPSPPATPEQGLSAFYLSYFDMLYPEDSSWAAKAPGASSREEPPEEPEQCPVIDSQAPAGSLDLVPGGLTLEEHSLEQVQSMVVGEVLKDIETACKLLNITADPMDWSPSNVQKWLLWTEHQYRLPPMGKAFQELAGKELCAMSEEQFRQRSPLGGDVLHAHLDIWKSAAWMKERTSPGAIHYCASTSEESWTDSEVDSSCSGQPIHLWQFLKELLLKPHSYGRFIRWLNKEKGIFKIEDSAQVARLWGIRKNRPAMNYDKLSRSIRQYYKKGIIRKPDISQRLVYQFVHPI
The following applies: protein: recombinant; tags: N-terminal GST; dsDNA, one strand shown. Summed up: as §1

In a further assay the target is T10, ETV7 (Homo sapiens, UniProt Q9Y603 1-341).
T10 sequence: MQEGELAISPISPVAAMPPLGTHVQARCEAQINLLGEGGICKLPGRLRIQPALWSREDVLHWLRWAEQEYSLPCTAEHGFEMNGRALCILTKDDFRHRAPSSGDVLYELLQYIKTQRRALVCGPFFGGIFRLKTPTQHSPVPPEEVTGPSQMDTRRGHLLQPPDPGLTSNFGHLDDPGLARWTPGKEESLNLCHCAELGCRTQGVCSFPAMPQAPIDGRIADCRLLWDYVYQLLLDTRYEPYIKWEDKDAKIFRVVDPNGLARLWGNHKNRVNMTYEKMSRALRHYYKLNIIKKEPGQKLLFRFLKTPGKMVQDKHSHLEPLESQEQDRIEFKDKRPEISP
The following applies: protein: recombinant; tags: N-terminal GST; dsDNA, one strand shown. The procedure, abridged: as §1

In the next assay the target is T11, ELF5 (Homo sapiens, UniProt Q9UKW6-2 1-255).
T11 sequence: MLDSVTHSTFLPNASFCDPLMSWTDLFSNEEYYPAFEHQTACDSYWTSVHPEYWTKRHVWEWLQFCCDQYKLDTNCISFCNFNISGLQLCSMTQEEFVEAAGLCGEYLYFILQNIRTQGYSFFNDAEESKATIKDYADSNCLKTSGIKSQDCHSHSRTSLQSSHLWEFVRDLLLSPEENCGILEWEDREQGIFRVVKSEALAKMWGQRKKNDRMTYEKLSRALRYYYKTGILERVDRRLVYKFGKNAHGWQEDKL
As to conditions: protein: recombinant; tags: N-terminal GST; dsDNA, one strand shown. The procedure, abridged: as §1

A further assay deals with T12, ETV3 (Homo sapiens, UniProt P41162-2 1-143).
T12 sequence: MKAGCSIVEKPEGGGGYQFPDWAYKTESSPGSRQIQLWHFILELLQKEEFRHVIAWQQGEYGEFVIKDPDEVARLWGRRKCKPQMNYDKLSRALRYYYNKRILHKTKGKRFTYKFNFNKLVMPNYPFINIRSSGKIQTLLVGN
The following applies: protein: recombinant; tags: N-terminal GST; dsDNA, one strand shown. The procedure, abridged: as §1

A further assay addresses ETV6 (Homo sapiens, UniProt P41212 1-452). As to conditions: protein: recombinant; tags: N-terminal GST; dsDNA, one strand shown. Summed up: as §1

Sequence of ELF4 (Q99607 whole entry): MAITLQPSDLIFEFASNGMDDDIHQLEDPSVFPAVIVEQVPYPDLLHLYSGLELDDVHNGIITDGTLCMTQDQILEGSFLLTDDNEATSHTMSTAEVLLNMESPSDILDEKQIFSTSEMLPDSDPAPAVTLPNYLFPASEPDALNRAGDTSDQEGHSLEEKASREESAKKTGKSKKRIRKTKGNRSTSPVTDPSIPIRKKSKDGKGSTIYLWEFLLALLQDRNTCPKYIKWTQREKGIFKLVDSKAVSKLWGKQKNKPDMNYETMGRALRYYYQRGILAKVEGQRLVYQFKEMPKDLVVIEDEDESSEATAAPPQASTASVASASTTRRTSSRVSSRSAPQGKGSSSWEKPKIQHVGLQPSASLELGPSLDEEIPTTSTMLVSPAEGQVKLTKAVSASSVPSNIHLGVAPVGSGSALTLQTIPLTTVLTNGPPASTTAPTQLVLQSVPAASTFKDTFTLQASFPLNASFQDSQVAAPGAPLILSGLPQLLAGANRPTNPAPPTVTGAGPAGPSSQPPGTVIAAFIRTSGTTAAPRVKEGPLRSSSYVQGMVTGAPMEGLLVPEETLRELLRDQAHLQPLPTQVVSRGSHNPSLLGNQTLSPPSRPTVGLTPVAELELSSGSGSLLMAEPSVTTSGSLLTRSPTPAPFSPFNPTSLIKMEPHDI
Sequence of ETV1 (P50549 whole entry): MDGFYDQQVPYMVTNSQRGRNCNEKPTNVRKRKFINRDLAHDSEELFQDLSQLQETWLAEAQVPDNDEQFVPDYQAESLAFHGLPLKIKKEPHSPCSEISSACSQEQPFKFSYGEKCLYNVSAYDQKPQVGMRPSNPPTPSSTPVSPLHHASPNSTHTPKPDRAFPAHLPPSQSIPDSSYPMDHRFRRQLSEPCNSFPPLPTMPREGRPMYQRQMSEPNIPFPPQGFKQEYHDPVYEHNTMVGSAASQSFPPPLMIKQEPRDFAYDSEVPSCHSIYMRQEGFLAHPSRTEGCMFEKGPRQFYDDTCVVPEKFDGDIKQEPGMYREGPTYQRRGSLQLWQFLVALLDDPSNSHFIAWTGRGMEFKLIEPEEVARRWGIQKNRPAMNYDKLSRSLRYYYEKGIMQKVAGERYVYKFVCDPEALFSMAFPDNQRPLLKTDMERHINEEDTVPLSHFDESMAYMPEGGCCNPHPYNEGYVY
Sequence of CRX (O43186 whole entry): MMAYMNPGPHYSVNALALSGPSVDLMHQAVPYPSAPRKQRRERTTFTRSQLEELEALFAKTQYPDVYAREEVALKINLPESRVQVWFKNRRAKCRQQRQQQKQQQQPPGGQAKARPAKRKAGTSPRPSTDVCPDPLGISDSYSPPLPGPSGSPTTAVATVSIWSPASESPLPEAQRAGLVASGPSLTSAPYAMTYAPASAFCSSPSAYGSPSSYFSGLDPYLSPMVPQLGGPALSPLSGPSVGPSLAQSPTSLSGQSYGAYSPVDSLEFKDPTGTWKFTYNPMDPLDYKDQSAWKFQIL
Sequence of ETV6 (P41212 whole entry): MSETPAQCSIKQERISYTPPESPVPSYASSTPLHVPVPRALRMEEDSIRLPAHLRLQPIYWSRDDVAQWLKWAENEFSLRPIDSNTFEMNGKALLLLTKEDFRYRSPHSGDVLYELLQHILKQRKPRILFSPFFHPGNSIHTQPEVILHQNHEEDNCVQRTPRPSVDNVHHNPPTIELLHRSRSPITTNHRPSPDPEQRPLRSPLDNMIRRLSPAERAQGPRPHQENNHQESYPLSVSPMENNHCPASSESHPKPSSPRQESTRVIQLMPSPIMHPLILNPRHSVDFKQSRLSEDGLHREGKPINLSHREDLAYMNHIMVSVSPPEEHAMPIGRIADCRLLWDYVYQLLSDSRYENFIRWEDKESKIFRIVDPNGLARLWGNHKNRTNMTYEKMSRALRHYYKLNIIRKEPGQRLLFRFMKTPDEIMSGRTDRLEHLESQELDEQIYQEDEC

For the sequence TTTCAG, the binding signal is 1.3 fold enrichment (6-mer frequency, TF over GST control) in the assay with FEV; 1.28 fold enrichment (6-mer frequency, TF over GST control) with ETV5; 1.3 fold enrichment (6-mer frequency, TF over GST control) in the assay with HSF1; 1.14 fold enrichment (6-mer frequency, TF over GST control) with SPIC; 1.33 fold enrichment (6-mer frequency, TF over GST control) in the assay with ELF4; 1.38 fold enrichment (6-mer frequency, TF over GST control) in the assay with ELK4. The binding signal is 1.43 fold enrichment (6-mer frequency, TF over GST control) with ETV2; 1.24 fold enrichment (6-mer frequency, TF over GST control) with ELF3; 1.31 fold enrichment (6-mer frequency, TF over GST control) with CRX; 1.39 fold enrichment (6-mer frequency, TF over GST control) in the assay with ETV1; 1.38 fold enrichment (6-mer frequency, TF over GST control) in the assay with ERF; 1.31 fold enrichment (6-mer frequency, TF over GST control) in the assay with ETV3L. The binding signal is 1.27 fold enrichment (6-mer frequency, TF over GST control) with ETS2; 1.37 fold enrichment (6-mer frequency, TF over GST control) with SPDEF; 1.13 fold enrichment (6-mer frequency, TF over GST control) with ETV7; 1.28 fold enrichment (6-mer frequency, TF over GST control) with ELF5; 1.27 fold enrichment (6-mer frequency, TF over GST control) with ETV3; 1.31 fold enrichment (6-mer frequency, TF over GST control) with ETV6.

The values are drawn from publication PMC7862700, “An all-to-all approach to the identification of sequence-specific readers for epigenetic DNA modifications on cytosine”.
